We go through one sequence from publication PMC7862700, “An all-to-all approach to the identification of sequence-specific readers for epigenetic DNA modifications on cytosine”.

Assay in all cases: DAPPL (digital affinity profiling via proximity ligation, sequencing); 10 mM Tris-HCl pH 7.5, 50 mM NaCl, 1 mM DTT, 4% glycerol, room temperature, 30 min; GST-TFs on glutathione beads, 16-mer random dsDNA library, 0.1% formaldehyde crosslink after washing; high values mean tight binding
The target of test [1] is T1, FEV (Homo sapiens, UniProt Q99581 1-238).
T1 sequence: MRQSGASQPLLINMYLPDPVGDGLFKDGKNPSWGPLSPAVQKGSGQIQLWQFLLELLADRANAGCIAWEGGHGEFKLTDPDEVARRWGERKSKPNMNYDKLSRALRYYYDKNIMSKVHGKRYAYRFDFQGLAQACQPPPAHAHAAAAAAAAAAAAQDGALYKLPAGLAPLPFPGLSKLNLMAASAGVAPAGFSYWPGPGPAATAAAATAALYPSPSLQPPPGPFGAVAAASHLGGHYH
Conditions: protein: recombinant; tags: N-terminal GST; dsDNA, one strand shown. A digest of the protocol: (§1)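 Each value of binding signal is a hexamer's read frequency for a factor divided by the same hexamer's frequency in the tag-only sample. Barcoded, bead-captured GST fusions of human transcription factors made in yeast were pooled with that sample and incubated with 200 nmole of a random double-stranded 16-mer DNA library in Tris/NaCl/DTT/glycerol buffer at room temperature for 30 min. Washing, 0.1% formaldehyde crosslinking, proximity ligation, PCR and Illumina NextSeq500 sequencing followed.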

Test [2] concerns the target ETV5 (Homo sapiens, UniProt P41161 1-510). Conditions: protein: recombinant; tags: N-terminal GST; dsDNA, one strand shown. The procedure, abridged:
as §1

Test [3] concerns the target HSF1 (Homo sapiens, UniProt Q00613 1-529). The following applies: protein: recombinant; tags: N-terminal GST; chain copies: 3; dsDNA, one strand shown. The procedure, abridged: as §1
Test [4] deals with T2, SPIC (Homo sapiens, UniProt Q8N5J4 1-248).
T2 sequence: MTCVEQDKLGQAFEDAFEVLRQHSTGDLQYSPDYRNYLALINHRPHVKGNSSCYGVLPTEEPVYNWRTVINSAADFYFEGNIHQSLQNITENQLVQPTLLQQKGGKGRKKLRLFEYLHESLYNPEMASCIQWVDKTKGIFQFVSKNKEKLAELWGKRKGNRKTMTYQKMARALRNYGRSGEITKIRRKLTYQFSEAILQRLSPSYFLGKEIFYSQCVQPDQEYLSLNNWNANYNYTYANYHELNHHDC
Conditions: protein: recombinant; tags: N-terminal GST; dsDNA, one strand shown. A digest of the protocol:
as §1

In test [5] the target is ELF4 (Homo sapiens, UniProt Q99607 1-663). The following applies: protein: recombinant; tags: N-terminal GST; dsDNA, one strand shown. A digest of the protocol:
as §1

Test [6] concerns the target T3, ELK4 (Homo sapiens, UniProt P28324-2 1-405).
T3 sequence: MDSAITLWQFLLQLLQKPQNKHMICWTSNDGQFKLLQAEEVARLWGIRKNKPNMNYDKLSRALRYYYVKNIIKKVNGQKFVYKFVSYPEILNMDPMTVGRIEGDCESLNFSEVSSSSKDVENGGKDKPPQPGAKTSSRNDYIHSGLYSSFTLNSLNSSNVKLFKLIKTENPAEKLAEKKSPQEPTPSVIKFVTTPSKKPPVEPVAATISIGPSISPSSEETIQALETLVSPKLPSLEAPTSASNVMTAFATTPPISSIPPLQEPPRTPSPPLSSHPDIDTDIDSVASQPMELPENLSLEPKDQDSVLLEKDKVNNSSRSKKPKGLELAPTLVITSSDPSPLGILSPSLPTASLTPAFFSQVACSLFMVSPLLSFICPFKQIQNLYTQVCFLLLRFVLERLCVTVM
Conditions: protein: recombinant; tags: N-terminal GST; dsDNA, one strand shown. A digest of the protocol:
as §1

The target in test [7] is T4, ETV2 (Homo sapiens, UniProt O00321 1-342).
T4 sequence: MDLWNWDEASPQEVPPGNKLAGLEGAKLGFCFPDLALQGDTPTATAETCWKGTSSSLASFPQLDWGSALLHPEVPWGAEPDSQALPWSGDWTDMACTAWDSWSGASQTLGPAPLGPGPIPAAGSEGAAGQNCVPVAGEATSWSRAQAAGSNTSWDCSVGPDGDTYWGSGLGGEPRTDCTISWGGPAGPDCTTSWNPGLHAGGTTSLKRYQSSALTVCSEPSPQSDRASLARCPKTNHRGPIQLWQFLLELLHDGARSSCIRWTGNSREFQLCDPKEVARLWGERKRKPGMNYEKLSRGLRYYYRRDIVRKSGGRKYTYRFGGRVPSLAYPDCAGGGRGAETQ
Conditions: protein: recombinant; tags: N-terminal GST; dsDNA, one strand shown. The procedure, abridged: as §1

For test [8], the target named is T5, ELF3 (Homo sapiens, UniProt P78545 1-371).
T5 sequence: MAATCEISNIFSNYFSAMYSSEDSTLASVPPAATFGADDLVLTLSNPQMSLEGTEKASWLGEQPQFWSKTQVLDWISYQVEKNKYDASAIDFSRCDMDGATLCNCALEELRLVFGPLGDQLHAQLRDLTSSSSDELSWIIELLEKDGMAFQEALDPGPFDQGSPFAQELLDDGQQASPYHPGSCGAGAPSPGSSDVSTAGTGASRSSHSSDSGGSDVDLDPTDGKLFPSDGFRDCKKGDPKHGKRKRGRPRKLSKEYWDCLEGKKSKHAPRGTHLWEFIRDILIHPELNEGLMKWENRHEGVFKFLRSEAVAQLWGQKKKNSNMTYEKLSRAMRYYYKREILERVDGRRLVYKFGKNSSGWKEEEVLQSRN
Conditions: protein: recombinant; tags: N-terminal GST; dsDNA, one strand shown. A digest of the protocol: as §1

Test [9] addresses CRX (Homo sapiens, UniProt O43186 1-299). Conditions: protein: recombinant; tags: N-terminal GST; dsDNA, one strand shown. The procedure, abridged:
as §1

Test [10] addresses ETV1 (Homo sapiens, UniProt P50549 1-477). Conditions: protein: recombinant; tags: N-terminal GST; dsDNA, one strand shown. A digest of the protocol:
as §1

Test [11] addresses T6, ERF (Homo sapiens, UniProt P50548 1-548).
T6 sequence: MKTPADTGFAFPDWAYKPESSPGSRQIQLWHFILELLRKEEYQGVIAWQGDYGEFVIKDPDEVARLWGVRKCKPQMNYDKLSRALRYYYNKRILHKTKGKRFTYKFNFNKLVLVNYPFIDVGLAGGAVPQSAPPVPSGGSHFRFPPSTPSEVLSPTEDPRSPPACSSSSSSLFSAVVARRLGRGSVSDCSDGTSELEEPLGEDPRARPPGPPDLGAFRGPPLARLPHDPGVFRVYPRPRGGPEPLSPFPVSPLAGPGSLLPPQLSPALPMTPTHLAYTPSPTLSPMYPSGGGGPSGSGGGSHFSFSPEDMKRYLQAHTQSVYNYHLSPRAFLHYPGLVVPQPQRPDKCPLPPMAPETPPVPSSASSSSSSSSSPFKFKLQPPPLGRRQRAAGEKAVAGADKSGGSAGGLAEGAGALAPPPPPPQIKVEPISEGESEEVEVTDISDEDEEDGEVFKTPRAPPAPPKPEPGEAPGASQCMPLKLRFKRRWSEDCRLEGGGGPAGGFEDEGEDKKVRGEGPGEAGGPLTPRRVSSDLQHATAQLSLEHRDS
The following applies: protein: recombinant; tags: N-terminal GST; dsDNA, one strand shown. The procedure, abridged:
as §1

In test [12] the target is T7, ETV3L (Homo sapiens, UniProt Q6ZN32 1-361).
T7 sequence: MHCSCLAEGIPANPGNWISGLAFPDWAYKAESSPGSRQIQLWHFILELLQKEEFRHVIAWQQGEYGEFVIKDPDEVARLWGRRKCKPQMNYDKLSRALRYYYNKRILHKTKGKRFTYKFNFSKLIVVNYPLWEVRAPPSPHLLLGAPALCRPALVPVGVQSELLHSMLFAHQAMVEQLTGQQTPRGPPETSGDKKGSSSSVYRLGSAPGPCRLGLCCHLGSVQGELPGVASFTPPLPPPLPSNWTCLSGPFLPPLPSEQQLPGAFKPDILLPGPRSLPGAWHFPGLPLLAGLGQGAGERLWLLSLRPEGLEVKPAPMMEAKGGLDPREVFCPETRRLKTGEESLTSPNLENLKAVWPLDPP
The following applies: protein: recombinant; tags: N-terminal GST; dsDNA, one strand shown. The procedure, abridged:
as §1

For test [13], the target named is T8, ETS2 (Homo sapiens, UniProt P15036 1-469).
T8 sequence: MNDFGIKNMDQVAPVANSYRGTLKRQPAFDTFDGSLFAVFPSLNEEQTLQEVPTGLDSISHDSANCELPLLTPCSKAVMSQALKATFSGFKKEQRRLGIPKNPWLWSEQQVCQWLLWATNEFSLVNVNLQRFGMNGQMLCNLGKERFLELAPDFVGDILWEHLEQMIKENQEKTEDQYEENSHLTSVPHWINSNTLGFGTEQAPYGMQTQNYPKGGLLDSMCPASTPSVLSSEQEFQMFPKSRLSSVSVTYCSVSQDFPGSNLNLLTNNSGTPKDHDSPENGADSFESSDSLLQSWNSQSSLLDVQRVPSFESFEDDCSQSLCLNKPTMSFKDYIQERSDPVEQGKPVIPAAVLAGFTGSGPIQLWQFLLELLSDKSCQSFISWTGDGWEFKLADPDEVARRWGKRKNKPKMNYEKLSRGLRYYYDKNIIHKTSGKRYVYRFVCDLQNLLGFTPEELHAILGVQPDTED
The following applies: protein: recombinant; tags: N-terminal GST; dsDNA, one strand shown. The procedure, abridged: as §1

Test [14] has as its target T9, SPDEF (Homo sapiens, UniProt O95238 1-335).
T9 sequence: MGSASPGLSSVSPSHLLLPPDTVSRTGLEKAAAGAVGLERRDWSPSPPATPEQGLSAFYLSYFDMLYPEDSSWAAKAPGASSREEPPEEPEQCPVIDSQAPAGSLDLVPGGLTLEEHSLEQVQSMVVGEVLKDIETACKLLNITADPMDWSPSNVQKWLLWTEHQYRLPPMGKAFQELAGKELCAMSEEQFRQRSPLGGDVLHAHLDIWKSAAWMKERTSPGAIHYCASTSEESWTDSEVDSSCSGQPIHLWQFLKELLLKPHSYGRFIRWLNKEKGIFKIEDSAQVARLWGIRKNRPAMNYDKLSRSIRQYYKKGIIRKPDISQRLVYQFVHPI
Conditions: protein: recombinant; tags: N-terminal GST; dsDNA, one strand shown. The procedure, abridged:
as §1

For test [15], the target named is T10, ETV7 (Homo sapiens, UniProt Q9Y603 1-341).
T10 sequence: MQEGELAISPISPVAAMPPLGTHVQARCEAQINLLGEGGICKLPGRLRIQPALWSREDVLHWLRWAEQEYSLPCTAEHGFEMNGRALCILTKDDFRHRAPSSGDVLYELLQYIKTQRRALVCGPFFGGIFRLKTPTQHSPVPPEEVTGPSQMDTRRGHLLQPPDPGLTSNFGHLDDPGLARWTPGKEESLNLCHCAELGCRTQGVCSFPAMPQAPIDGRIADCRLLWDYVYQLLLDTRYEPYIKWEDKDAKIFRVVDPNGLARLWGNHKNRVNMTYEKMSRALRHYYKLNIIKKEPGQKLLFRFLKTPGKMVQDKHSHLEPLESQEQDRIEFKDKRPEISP
The following applies: protein: recombinant; tags: N-terminal GST; dsDNA, one strand shown. A digest of the protocol:
as §1

Test [16] addresses T11, ELF5 (Homo sapiens, UniProt Q9UKW6-2 1-255).
T11 sequence: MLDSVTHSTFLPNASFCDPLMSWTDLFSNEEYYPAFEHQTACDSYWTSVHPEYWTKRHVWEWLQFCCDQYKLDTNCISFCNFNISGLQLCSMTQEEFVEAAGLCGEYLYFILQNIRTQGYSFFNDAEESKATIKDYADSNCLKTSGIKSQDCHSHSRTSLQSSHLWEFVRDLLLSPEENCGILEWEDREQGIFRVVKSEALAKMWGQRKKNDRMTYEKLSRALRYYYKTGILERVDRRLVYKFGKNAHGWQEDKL
Conditions: protein: recombinant; tags: N-terminal GST; dsDNA, one strand shown. A digest of the protocol: as §1

In test [17] the target is T12, ETV3 (Homo sapiens, UniProt P41162-2 1-143).
T12 sequence: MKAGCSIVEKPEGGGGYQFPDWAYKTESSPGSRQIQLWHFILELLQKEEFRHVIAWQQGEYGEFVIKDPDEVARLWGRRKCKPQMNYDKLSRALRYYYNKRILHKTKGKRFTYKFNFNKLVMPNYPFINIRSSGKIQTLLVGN
The following applies: protein: recombinant; tags: N-terminal GST; dsDNA, one strand shown. A digest of the protocol:
as §1

Test [18] has as its target ETV6 (Homo sapiens, UniProt P41212 1-452). The following applies: protein: recombinant; tags: N-terminal GST; dsDNA, one strand shown. A digest of the protocol:
as §1

Sequence of CRX (O43186 whole entry): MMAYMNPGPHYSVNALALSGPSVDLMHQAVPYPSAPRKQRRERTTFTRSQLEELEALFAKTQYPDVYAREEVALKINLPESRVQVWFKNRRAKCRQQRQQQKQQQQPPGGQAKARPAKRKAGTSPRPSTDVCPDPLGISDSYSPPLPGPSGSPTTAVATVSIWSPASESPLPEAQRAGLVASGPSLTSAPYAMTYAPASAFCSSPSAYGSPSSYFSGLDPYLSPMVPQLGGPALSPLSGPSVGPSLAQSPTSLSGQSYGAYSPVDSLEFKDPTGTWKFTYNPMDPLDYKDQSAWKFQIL
Sequence of ETV6 (P41212 whole entry): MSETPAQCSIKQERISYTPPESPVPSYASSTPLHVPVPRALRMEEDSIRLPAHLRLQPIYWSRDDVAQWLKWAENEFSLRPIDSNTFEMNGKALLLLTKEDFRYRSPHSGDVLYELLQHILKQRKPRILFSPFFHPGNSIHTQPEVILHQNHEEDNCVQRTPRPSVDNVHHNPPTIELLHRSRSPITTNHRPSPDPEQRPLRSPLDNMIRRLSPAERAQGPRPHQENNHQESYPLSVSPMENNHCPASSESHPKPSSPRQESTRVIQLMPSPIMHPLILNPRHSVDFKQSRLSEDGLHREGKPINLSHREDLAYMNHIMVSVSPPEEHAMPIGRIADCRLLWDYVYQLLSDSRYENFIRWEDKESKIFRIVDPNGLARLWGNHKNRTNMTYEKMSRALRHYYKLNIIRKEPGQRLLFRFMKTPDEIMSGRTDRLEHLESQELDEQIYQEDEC
Sequence of ETV5 (P41161 whole entry): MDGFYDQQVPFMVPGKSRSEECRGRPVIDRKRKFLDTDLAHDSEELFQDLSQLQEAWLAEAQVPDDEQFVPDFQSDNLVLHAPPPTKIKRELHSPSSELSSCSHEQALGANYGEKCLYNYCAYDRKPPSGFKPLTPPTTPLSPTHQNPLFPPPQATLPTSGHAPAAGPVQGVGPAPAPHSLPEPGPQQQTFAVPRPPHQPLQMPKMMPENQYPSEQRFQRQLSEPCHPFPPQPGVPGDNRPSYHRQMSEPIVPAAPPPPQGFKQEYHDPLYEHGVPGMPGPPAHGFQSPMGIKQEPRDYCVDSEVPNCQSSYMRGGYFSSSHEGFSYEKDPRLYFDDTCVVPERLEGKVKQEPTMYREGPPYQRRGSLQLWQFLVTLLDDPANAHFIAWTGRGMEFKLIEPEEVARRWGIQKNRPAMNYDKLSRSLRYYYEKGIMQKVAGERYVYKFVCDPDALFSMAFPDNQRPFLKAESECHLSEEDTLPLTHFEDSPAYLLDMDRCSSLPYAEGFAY
Sequence of HSF1 (Q00613 whole entry): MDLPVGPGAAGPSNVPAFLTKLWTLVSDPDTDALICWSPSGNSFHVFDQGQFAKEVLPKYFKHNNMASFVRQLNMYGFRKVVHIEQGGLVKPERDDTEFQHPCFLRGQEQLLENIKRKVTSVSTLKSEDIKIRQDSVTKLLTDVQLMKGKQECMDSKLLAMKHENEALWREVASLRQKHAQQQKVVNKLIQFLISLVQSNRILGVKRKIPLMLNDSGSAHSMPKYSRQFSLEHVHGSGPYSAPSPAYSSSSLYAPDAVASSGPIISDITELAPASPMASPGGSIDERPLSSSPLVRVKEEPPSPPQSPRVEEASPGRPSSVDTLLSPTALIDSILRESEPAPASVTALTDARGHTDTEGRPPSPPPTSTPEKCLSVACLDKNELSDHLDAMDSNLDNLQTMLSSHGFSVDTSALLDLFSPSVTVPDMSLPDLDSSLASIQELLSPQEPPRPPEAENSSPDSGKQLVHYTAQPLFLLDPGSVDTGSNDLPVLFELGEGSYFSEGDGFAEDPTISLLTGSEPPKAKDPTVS
Sequence of ETV1 (P50549 whole entry): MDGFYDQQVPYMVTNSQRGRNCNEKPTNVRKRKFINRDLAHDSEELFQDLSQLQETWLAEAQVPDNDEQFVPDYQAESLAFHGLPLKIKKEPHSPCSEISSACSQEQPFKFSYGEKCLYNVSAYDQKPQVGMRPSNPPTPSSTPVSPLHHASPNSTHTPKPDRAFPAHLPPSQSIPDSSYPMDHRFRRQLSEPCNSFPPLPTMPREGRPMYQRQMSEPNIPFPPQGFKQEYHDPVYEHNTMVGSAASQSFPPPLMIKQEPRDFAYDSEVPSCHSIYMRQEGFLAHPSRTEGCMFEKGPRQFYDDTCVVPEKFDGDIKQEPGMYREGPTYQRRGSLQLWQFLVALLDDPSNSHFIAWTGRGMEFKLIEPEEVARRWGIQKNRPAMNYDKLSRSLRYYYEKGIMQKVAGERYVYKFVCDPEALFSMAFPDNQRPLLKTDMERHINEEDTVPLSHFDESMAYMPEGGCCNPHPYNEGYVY
Sequence of ELF4 (Q99607 whole entry): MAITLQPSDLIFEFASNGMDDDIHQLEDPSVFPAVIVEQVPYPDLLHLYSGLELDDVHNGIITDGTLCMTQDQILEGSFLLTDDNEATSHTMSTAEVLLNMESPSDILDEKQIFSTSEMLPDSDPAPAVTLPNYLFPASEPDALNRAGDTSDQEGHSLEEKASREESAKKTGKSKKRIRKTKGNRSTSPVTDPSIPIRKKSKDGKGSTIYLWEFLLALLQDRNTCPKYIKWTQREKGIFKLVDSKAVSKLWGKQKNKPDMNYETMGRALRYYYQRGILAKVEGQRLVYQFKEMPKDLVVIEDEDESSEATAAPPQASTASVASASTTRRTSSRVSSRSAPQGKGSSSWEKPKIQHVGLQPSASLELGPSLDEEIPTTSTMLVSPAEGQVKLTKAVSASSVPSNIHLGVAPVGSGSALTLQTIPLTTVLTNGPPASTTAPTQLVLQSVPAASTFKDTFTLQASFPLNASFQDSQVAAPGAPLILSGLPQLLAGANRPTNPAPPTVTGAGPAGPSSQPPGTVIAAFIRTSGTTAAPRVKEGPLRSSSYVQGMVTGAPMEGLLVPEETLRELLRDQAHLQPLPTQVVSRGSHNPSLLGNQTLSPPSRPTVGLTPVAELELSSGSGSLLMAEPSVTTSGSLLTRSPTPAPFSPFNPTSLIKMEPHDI

With ATACGA, the binding signal was 1.16 fold enrichment (6-mer frequency, TF over GST control) in [1]; 1.17 fold enrichment (6-mer frequency, TF over GST control) in [2]; 1.22 fold enrichment (6-mer frequency, TF over GST control) in [3]; 1.01 fold enrichment (6-mer frequency, TF over GST control) in test [4]; 1.21 fold enrichment (6-mer frequency, TF over GST control) in test [5]; 1.08 fold enrichment (6-mer frequency, TF over GST control) in test [6]. Moreover, the binding signal in test [7] was 1.05 fold enrichment (6-mer frequency, TF over GST control); in test [8], 1.08 fold enrichment (6-mer frequency, TF over GST control); in test [9], 1.17 fold enrichment (6-mer frequency, TF over GST control); in [10], 1.19 fold enrichment (6-mer frequency, TF over GST control); in [11], 1.17 fold enrichment (6-mer frequency, TF over GST control); in test [12], 1.1 fold enrichment (6-mer frequency, TF over GST control). Moreover, the binding signal was 1.17 fold enrichment (6-mer frequency, TF over GST control) in test [13]; 1.18 fold enrichment (6-mer frequency, TF over GST control) in test [14]; 1.11 fold enrichment (6-mer frequency, TF over GST control) in [15]; 1.17 fold enrichment (6-mer frequency, TF over GST control) in test [16]; 1.11 fold enrichment (6-mer frequency, TF over GST control) in test [17]; 1.08 fold enrichment (6-mer frequency, TF over GST control) in test [18].
